Results as given in PubChem BioAssay (NCI).
Compounds without any hit were thinned out: in the full panel of roughly 79,000, 15% have a hit. Active and inactive are the calls of the source. Rule as the data show it: active = growth inhibition above about 70%; inactive = the rest.

Experiments:
[1] = NCI Yeast Anticancer Drug Screen. Data for the rad52 strain (AID 147);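 also: 0% = growth of vehicle-treated control cultures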; settings: S. cerevisiae rad52 mutant growth inhibition, active compounds read high
In short: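 Yeast strain carrying a DNA damage repair alteration was exposed to test compounds. Growth inhibition was measured relative to vehicle-treated controls.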

[2] = NCI Yeast Anticancer Drug Screen. Data for the wt1 strain (AID 149);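 also: 0% = growth of vehicle-treated wt1 cultures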; settings: S. cerevisiae wt1 strain (SPY 50644) growth inhibition, active compounds read high
In short: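 Compounds are added to wt1 yeast cultures. Growth is then measured. Inhibition is expressed relative to vehicle-treated controls.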

[3] = NCI Yeast Anticancer Drug Screen. Data for the mgt1 strain (AID 153); settings: S. cerevisiae mgt1 mutant growth inhibition, active compounds read high
In short: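 Yeast mgt1 strain (DNA repair/cell-cycle alteration panel) exposed to compounds; growth inhibition measured relative to vehicle-treated controls.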

[4] = NCI Yeast Anticancer Drug Screen. Data for the rad50 strain (AID 155);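 also: 0% = growth of vehicle-only cultures of the same strain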; settings: S. cerevisiae rad50 strain growth inhibition, active compounds read high
In short: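 Inhibition values express reduced yeast growth in compound-treated cultures relative to vehicle-treated controls.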

[5] = NCI Yeast Anticancer Drug Screen. Data for the mec2-1 strain (AID 157); settings: S. cerevisiae mec2-1 strain, active compounds read high
In short: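 mec2-1 yeast strain, carrying an alteration in DNA damage repair or cell cycle control, was exposed to compounds; growth inhibition was measured relative to vehicle-treated controls.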

[6] = NCI Yeast Anticancer Drug Screen. Data for the rad14 strain (AID 159);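 also: 0% = growth of vehicle-treated control cultures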; settings: S. cerevisiae rad14 strain growth inhibition, active compounds read high
In short: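 A mutant yeast strain defective in DNA damage repair is treated with compound; inhibition of its growth is scored against untreated, vehicle-exposed cultures.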

[7] = NCI Yeast Anticancer Drug Screen. Data for the sgs1 mgt1 strain (AID 161);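 also: 0% = growth of cultures given vehicle only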; settings: S. cerevisiae sgs1 mgt1 strain, active compounds read high
In short: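 Growth of a repair-deficient yeast mutant was monitored after compound treatment and expressed as inhibition relative to vehicle-treated cultures.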

[8] = NCI Yeast Anticancer Drug Screen. Data for the CLN2oe strain (AID 163);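 also: 0% = growth of vehicle-only control cultures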; settings: S. cerevisiae CLN2oe strain, active compounds read high
In short: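 Yeast cells carrying a defined cell-cycle control alteration were exposed to test compounds. Growth inhibition was scored against vehicle-treated control cultures.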

[9] = NCI Yeast Anticancer Drug Screen. Data for the cln2 rad14 strain (AID 165);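 also: 0% = growth equal to vehicle treated cultures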; settings: S. cerevisiae cln2 rad14 strain, active compounds read high
In short: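 Yeast carrying cln2 and rad14 alterations (cell cycle control and DNA damage repair) were exposed to compounds. Growth inhibition was measured against vehicle-treated controls.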

[10] = NCI Yeast Anticancer Drug Screen. Data for the bub3 strain (AID 167); settings: S. cerevisiae bub3 mutant strain, active compounds read high
In short: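 Steps: expose the mutant yeast strain to compound; grow alongside vehicle-treated cultures; measure growth; express inhibition against the vehicle cultures.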

[11] = NCI Yeast Anticancer Drug Screen. Data for the wt2 strain (AID 169);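 also: 0% = growth of vehicle-treated yeast cultures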; settings: S. cerevisiae wt2 strain growth inhibition, active compounds read high
In short: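 Yeast cells were exposed to test compounds, and growth inhibition was measured relative to vehicle-treated controls.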

[12] = NCI Yeast Anticancer Drug Screen. Data for the mlh1 strain (AID 171);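 also: 0% = growth of vehicle-treated control cultures of the same strain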; settings: S. cerevisiae mlh1 strain growth inhibition, active compounds read high
In short: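 Yeast carrying a defined genetic alteration in DNA damage repair or cell cycle control were exposed to test compounds. Growth inhibition was measured relative to vehicle-treated controls.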

[13] = NCI Yeast Anticancer Drug Screen. Data for the sgs1 strain (AID 173);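 also: 0% = growth of vehicle-only control cultures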; settings: S. cerevisiae sgs1 mutant, active compounds read high
In short: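 Yeast mutant strains carrying defined defects in DNA damage repair or cell cycle control were exposed to test compounds. Growth inhibition was scored against vehicle-treated controls.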

[14] = NCI Yeast Anticancer Drug Screen. Data for the mlh1 rad18 strain (AID 175); settings: S. cerevisiae mlh1 rad18 strain growth inhibition, active compounds read high
In short: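 Growth inhibition of the yeast strain was measured after compound exposure and expressed relative to vehicle-treated controls. The strain carries defined defects in DNA damage repair.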

[15] = NCI Yeast Anticancer Drug Screen. Data for the rad18 strain (AID 177); settings: S. cerevisiae rad18 mutant growth inhibition, active compounds read high
In short: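 Yeast carrying a defined DNA damage repair alteration were exposed to compounds. Growth inhibition was expressed relative to vehicle-treated controls.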

[16] = at 5.0 µM (retest, dose inferred, filed as 0.5)
[17] = at 50.0 µM (retest, dose inferred, filed as 5.0)

Measured: growth inhibition

O=c1nc2n(Cc3ccccc3)c3ccccc3nc-2c(=O)[nH]1
inactive: [1]; at 1.2 µM 0% | [1]; at 3.7 µM 2% | [1]; at 11.0 µM 6% | [1]; at 33.0 µM 4% | [1]; at 100.0 µM 4% | [2]; at 1.2 µM -1% | [2]; at 3.7 µM 4% | [2]; at 11.0 µM 2% | [2]; at 33.0 µM 2% | [2]; at 100.0 µM 3% | [3]; at 1.2 µM -5% | [3]; at 3.7 µM 5% | [4]; at 1.2 µM -2% | [4]; at 3.7 µM -1% | [4]; [16] -15% | [4]; at 11.0 µM 2% | [4]; at 33.0 µM -1% | [4]; [17] 13% | [4]; at 50.0 µM 26.1% | [4]; at 100.0 µM 1% | [5]; at 1.2 µM -2% | [5]; at 3.7 µM 3% | [5]; [16] -2% | [5]; at 11.0 µM 5% | [5]; at 33.0 µM 6% | [5]; [17] -5% | [5]; at 50.0 µM 37.9% | [5]; at 100.0 µM 12% | [6]; at 1.2 µM 0% | [6]; at 3.7 µM 3% | [6]; at 11.0 µM 5% | [6]; at 33.0 µM 1% | [6]; at 100.0 µM 1% | [7]; [16] 39% | [8]; at 1.2 µM -12% | [8]; at 3.7 µM -7% | [8]; at 11.0 µM 3% | [8]; at 33.0 µM 5% | [8]; at 100.0 µM 0% | [9]; [16] 6% | [9]; [17] 22% | [9]; at 50.0 µM 28.2% | [10]; at 1.2 µM -3% | [10]; at 3.7 µM -6% | [10]; [16] 19% | [10]; at 11.0 µM -3% | [10]; at 33.0 µM -6% | [10]; [17] 1% | [10]; at 50.0 µM 11.4% | [10]; at 100.0 µM -8% | [11]; at 1.2 µM -2% | [11]; at 3.7 µM 3% | [11]; at 11.0 µM 67% | [12]; at 1.2 µM -3% | [12]; at 3.7 µM 3% | [12]; at 11.0 µM 65% | [13]; at 1.2 µM -2% | [13]; at 3.7 µM 11% | [14]; [16] 37% | [14]; [17] 39% | [14]; at 50.0 µM 26.6% | [15]; at 1.2 µM 0% | [15]; at 3.7 µM 1% | [15]; at 11.0 µM 4% | [15]; at 33.0 µM 9% | [15]; at 100.0 µM 9%
active: [3]; at 11.0 µM 74% | [3]; at 33.0 µM 94% | [3]; at 100.0 µM 96% | [7]; [17] 96% | [7]; at 50.0 µM 97.2% | [11]; at 33.0 µM 93% | [11]; at 100.0 µM 96% | [12]; at 33.0 µM 93% | [12]; at 100.0 µM 97% | [13]; at 11.0 µM 74% | [13]; at 33.0 µM 94% | [13]; at 100.0 µM 97%

Cc1cc(C(C)(C)C)c(OCCCN2CCOCC2)c(C(C)(C)C)c1
active: [1]; at 100.0 µM 96% | [3]; at 100.0 µM 99% | [4]; at 50.0 µM 75.5% | [4]; at 100.0 µM 94% | [5]; at 100.0 µM 98% | [6]; at 100.0 µM 99% | [7]; at 50.0 µM 82.2% | [8]; at 100.0 µM 97% | [10]; at 50.0 µM 75.5% | [10]; at 100.0 µM 94% | [11]; at 100.0 µM 98% | [12]; at 100.0 µM 97% | [13]; at 100.0 µM 98% | [14]; at 50.0 µM 83.8% | [15]; at 100.0 µM 98%
inactive: [1]; at 1.2 µM -5% | [1]; at 3.7 µM -9% | [1]; at 11.0 µM -14% | [1]; at 33.0 µM -3% | [2]; at 1.2 µM -1% | [2]; at 3.7 µM 0% | [2]; at 11.0 µM -3% | [2]; at 33.0 µM -7% | [2]; at 100.0 µM 62% | [3]; at 1.2 µM 0% | [3]; at 3.7 µM -4% | [3]; at 11.0 µM -9% | [3]; at 33.0 µM 4% | [4]; at 1.2 µM -1% | [4]; at 3.7 µM -6% | [4]; [16] 5% | [4]; at 11.0 µM 5% | [4]; at 33.0 µM 8% | [4]; [17] 50% | [5]; at 1.2 µM -1% | [5]; at 3.7 µM -5% | [5]; [16] -2% | [5]; at 11.0 µM -8% | [5]; at 33.0 µM -4% | [5]; [17] 12% | [5]; at 50.0 µM 59.5% | [6]; at 1.2 µM -2% | [6]; at 3.7 µM -1% | [6]; at 11.0 µM -5% | [6]; at 33.0 µM 15% | [7]; [16] 2% | [7]; [17] -10% | [8]; at 1.2 µM -5% | [8]; at 3.7 µM -4% | [8]; at 11.0 µM -15% | [8]; at 33.0 µM -17% | [9]; [16] -21% | [9]; [17] -81% | [9]; at 50.0 µM 24.3% | [10]; at 1.2 µM -5% | [10]; at 3.7 µM -1% | [10]; [16] -15% | [10]; at 11.0 µM -32% | [10]; at 33.0 µM 6% | [10]; [17] -10% | [11]; at 1.2 µM -2% | [11]; at 3.7 µM -3% | [11]; at 11.0 µM -8% | [11]; at 33.0 µM 9% | [12]; at 1.2 µM 3% | [12]; at 3.7 µM 2% | [12]; at 11.0 µM -3% | [12]; at 33.0 µM -16% | [13]; at 1.2 µM 0% | [13]; at 3.7 µM 0% | [13]; at 11.0 µM 0% | [13]; at 33.0 µM 25% | [14]; [16] -7% | [14]; [17] 48% | [15]; at 1.2 µM -1% | [15]; at 3.7 µM -7% | [15]; at 11.0 µM -19% | [15]; at 33.0 µM -9%

CC1SC2(C(=O)Nc3ccc(Cl)cc32)N(c2ccc(Cl)cc2)C1=O (stereo unspecified)
active: [1]; at 33.0 µM 98% | [1]; at 100.0 µM 89% | [3]; at 33.0 µM 98% | [3]; at 100.0 µM 95% | [4]; at 33.0 µM 96% | [4]; at 50.0 µM 99.6% | [4]; at 100.0 µM 96% | [5]; at 33.0 µM 99% | [5]; at 50.0 µM 99.8%
inactive: [1]; at 1.2 µM -2% | [1]; at 3.7 µM 0% | [1]; at 11.0 µM 17% | [2]; at 1.2 µM -3% | [2]; at 3.7 µM -4% | [2]; at 11.0 µM -3% | [2]; at 33.0 µM 68% | [2]; at 100.0 µM 61% | [3]; at 1.2 µM -5% | [3]; at 3.7 µM -4% | [3]; at 11.0 µM 3% | [4]; at 1.2 µM -14% | [4]; at 3.7 µM 0% | [4]; [16] 20% | [4]; at 11.0 µM 10% | [4]; [17] -1% | [5]; at 1.2 µM -3% | [5]; at 3.7 µM 3% | [5]; [16] 11% | [5]; at 11.0 µM 18% | [5]; [17] 5%
